Results taken from PubChem BioAssay AID1159580 (chemical genetic matrix, 2015).
“And” between values parts separate entries of the source, which are not always exact repeats. Equal values may be shown once. Screen size: about 5,500 compounds; about 2,000 (36%) were called active. Not shown: some 18% with an inconclusive outcome. Cut-off read from the data, not from the text of the source: active = normalized growth mostly below about 0.91 (no sharp cut-off); inconclusive = no clear call, values can overlap the other calls; inactive = mostly above about 0.92. Some of the results follow.

Assay: chemical genetic growth profiling, strain panel (AID 1159580);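 note: tested at 20 µM; growth read once vehicle control cultures reached saturation at 30 °C; 1 = growth at the plate median or of vehicle wells; lower values mean less growth of the strain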
Details: S. cerevisiae deletion strains, growth OD

Measured: normalized growth

Cc1c(N(C)C)c(=O)n(-c2ccccc2)n1C
inactive: locus YAL013W, strain DEP1, stronger effect = lower value 0.994 | locus YAL021C, strain ccr4, stronger effect = lower value 0.981 | locus YAL026C, strain drs2, stronger effect = lower value 0.977 | locus YAL030W, strain snc1, stronger effect = lower value 0.982 | locus YBL061C, strain skt5, stronger effect = lower value 1 | locus YBR009C, strain hhf1, stronger effect = lower value 0.976 | locus YBR021W, strain FUR4, stronger effect = lower value 1.01 | locus YBR023C, strain chs3, stronger effect = lower value 0.983 | locus YBR171W, strain sec66, stronger effect = lower value 0.987 | locus YBR229C, strain ROT2, stronger effect = lower value 0.978 | locus YBR231C, strain swc5, stronger effect = lower value 0.99 | locus YBR279W, strain paf1, stronger effect = lower value 0.996 | locus YCL011C, strain gbp2, stronger effect = lower value 1.01 | locus YCL016C, strain dcc1, stronger effect = lower value 0.993 | locus YCL029C, strain bik1, stronger effect = lower value 0.972 | locus YCL061C, strain MRC1, stronger effect = lower value 0.979 | locus YCL069W, strain vba3, stronger effect = lower value 1 | locus YCR088W, strain abp1, stronger effect = lower value 1 | locus YDL005C, strain med2, stronger effect = lower value 0.96 | locus YDL035C, strain GPR1, stronger effect = lower value 0.995 | locus YDL040C, strain nat1, stronger effect = lower value 0.991 | locus YDL074C, strain BRE1, stronger effect = lower value 0.984 | locus YDL101C, strain DUN1, stronger effect = lower value 0.983 | locus YDL134C, strain PPH21, stronger effect = lower value 0.997 | locus YDL185W, strain tfp1, stronger effect = lower value 0.962 | locus YDL192W, strain arf1, stronger effect = lower value 0.98 | locus YDR001C, strain nth1, stronger effect = lower value 0.994 | locus YDR069C, strain doa4, stronger effect = lower value 0.971 | locus YDR101C, strain arx1, stronger effect = lower value 0.99 | locus YDR137W, strain rgp1, stronger effect = lower value 0.986 | locus YDR150W, strain NUM1, stronger effect = lower value 0.993 | locus YDR159W, strain sac3, stronger effect = lower value 0.948 | locus YDR162C, strain NBP2, stronger effect = lower value 0.993 | locus YDR195W, strain ref2 0.934 | locus YDR297W, strain sur2, stronger effect = lower value 1 | locus YDR318W, strain mcm21, stronger effect = lower value 0.989 | locus YDR334W, strain swr1, stronger effect = lower value 0.987 | locus YDR335W, strain msn5, stronger effect = lower value 0.993 | locus YDR388W, stronger effect = lower value 0.998 | locus YDR392W, strain spt3, stronger effect = lower value 1 | locus YDR502C, strain sam2, stronger effect = lower value 0.999 | locus YEL003W, strain gim4, stronger effect = lower value 0.997 | locus YEL037C, strain rad23, stronger effect = lower value 0.998 | locus YEL061C, strain CIN8 (second series), stronger effect = lower value 1.01 | locus YEL061C, strain CIN8, stronger effect = lower value 0.996 | locus YER015W, strain faa2, stronger effect = lower value 0.995 | locus YER016W, strain bim1, stronger effect = lower value 0.999 | locus YER110C, stronger effect = lower value 0.981 | locus YER111C, strain swi4, stronger effect = lower value 0.983 | locus YER155C, strain BEM2 (second series), stronger effect = lower value 0.989 | locus YER155C, strain BEM2, stronger effect = lower value 0.995 | locus YER167W, strain BCK2, stronger effect = lower value 0.99 | locus YFR010W, strain ubp6, stronger effect = lower value 0.986 | locus YGL078C, strain dbp3, stronger effect = lower value 0.997 | locus YGL086W, strain mad1, stronger effect = lower value 1 | locus YGL167C, strain pmr1, stronger effect = lower value 0.982 | locus YGL173C, strain kem1, stronger effect = lower value 0.96 | locus YGL227W, strain vid30, stronger effect = lower value 0.984 | locus YGL240W, strain doc1, stronger effect = lower value 0.972 | locus YGL248W, strain PDE1, stronger effect = lower value 0.998 | locus YGL253W, strain hxk2, stronger effect = lower value 1.02 | locus YGR078C, strain PAC10, stronger effect = lower value 0.985 | locus YGR135W, strain pre9, stronger effect = lower value 0.991 | locus YGR229C, strain SMI1, stronger effect = lower value 0.992 | locus YGR252W, strain gcn5, stronger effect = lower value 1.1 | locus YHR013C, strain ard1, stronger effect = lower value 0.964 | locus YHR027C, strain rpn1, stronger effect = lower value 0.996 | locus YHR030C, strain SLT2, stronger effect = lower value 0.976 and 1.04 | locus YHR079C, strain IRE1 (second series), stronger effect = lower value 0.99 | locus YHR079C, strain IRE1, stronger effect = lower value 1.01 | locus YHR094C, strain hxt1, stronger effect = lower value 0.978 | locus YHR129C, strain ARP1, stronger effect = lower value 0.993 | locus YHR142W, strain chs7, stronger effect = lower value 1.02 | locus YHR200W, strain rpn10, stronger effect = lower value 0.999 | locus YIL066C, strain RNR3, stronger effect = lower value 0.992 | locus YIL073C, strain SPO22, stronger effect = lower value 0.923 | locus YIL125W, strain kgd1, stronger effect = lower value 0.99 | locus YIR030C, strain dcg1, stronger effect = lower value 0.99 | locus YJL092W, strain hpr5, stronger effect = lower value 1 | locus YJL095W, strain BCK1 (second series), stronger effect = lower value 0.997 | locus YJL095W, strain BCK1, stronger effect = lower value 0.966 and 1.04 | locus YJL115W, strain asf1, stronger effect = lower value 0.995 | locus YJL129C, strain trk1, stronger effect = lower value 0.983 | locus YJL134W, strain LCB3, stronger effect = lower value 0.997 | locus YJL154C, strain vps35, stronger effect = lower value 0.987 | locus YJL166W, strain qcr8, stronger effect = lower value 0.982 | locus YJL168C, strain set2, stronger effect = lower value 0.99 | locus YJL187C, strain SWE1 (second series), stronger effect = lower value 0.975 | locus YJR043C, strain POL32, stronger effect = lower value 0.986 | locus YJR066W, strain TOR1, stronger effect = lower value 0.972 | locus YJR075W, strain HOC1, stronger effect = lower value 0.997
